Compound activity (PubChem BioAssay)
An excerpt weighted towards active compounds, which were near 2.4% of everything screened.
TDP1 inh – TDP1 (human) enzyme inhibition | Q9NUW8 | recombinant TDP1, AlphaScreen DNA substrate cleavage | Potency, µM (doses to about 130 µM), for the others: top-dose activity change, negative = inhibition, hits mostly inhibitors | actives 0.28% (n = 350,000) | AID 485290; active = well fitted curve in the direction sought with a large enough effect; inconclusive = small, poorly fitted or top-dose-only effect, or another doubt; inactive = no such curve, though single readings can be large; an effect the other way counts as inactive or inconclusive; note: % is set by controls: 0 for no effect and ±100 for the full control effect; nearly all actives have a fitted effect of over 40% in size
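Tdp1 1 nM final; 15 min RT w/ cpd; substrate 15 nM, 5 min; beads 10 ug/ml, 10 min; AlphaScreen read. Neg ctrl: no enzyme.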
TSG101-PTAP inh – blocks PTAP/TSG101 interaction to inhibit HIV-1 budding; 340,000 tested, under 10 active; AID 493005; Q99816; Fluorescence polarization, FITC-PTAP peptide / Tsg101 binding; Potency, µM (titrated, usually from 115 µM), for inactives: at the highest dose activity change, negative = inhibition, most hits filed as inhibitors; active = well fitted inhibition curve with a large enough effect in the main read-out, with a control signal flat, not every such curve was filed as active; inconclusive = small, poorly fitted or top-dose-only effect, or effect the other way, or a change in a side signal; inactive = no such curve, though single readings can be large or run the other way; note: % of control where 0% means no effect
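FP read-out: FITC-PTAP peptide, 50 nM final, binding Tsg101 binding domain, 10 uM final; 20 min, r.t.; 10 mM HEPES pH 7.5, 0.15 M NaCl, 0.01% Tween 20, 3 mM EDTA, 0.1 mM TCEP.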
Rango dissoc inh – inhibition of RanGTP-driven Rango-importin beta dissociation; O95149+P62826; Biochemical FRET Rango-importin beta, RanGTP-induced dissociation; Potency, µM (doses to about 46.1 µM), without a hit: top-dose activity change, negative = inhibition; actives 0.071% (n = 340,000); note: % of control where 0% means no effect; nearly all actives have a fitted effect of over 45% in size
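Rango/importin beta premix (0.1/0.25 uM final), PBS + 1 mM DTT + 0.02% Tween-20 + 0.1% BSA; cpd 5 min RT; FRET pre-read; + RanGTP-RCC1 (0.6 uM Ran, 2 mM GTP, 0.2 uM RCC1); 45 min RT; FRET post-read, ex 430, em 486/530 nm.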
ALOX12 inh – ALOX12 (human) lipoxygenase inhibition | P18054 | purified 12hLO, xylenol orange hydroperoxide absorbance | Potency, µM (titrated, usually from 108 µM), inactives show at the top dose activity change, negative = inhibition, hits mostly inhibitors | actives 1.1% (n = 580,000) | AID 1671190; active = well fitted curve in the direction sought with a large enough effect; inconclusive = small, poorly fitted or top-dose-only effect, or another doubt; inactive = no such curve, though single readings can be large; an effect the other way counts as inactive or inconclusive; note: % is set by controls: 0 for no effect and ±100 for the full control effect
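Purified human 12hLO at 150 nM in 25 mM Hepes, 0.01% Triton X-100, pH 7.0, preincubated 15 min at room temperature with compound. Reaction started with 40 uM arachidonic acid, 30 min at room temperature. Hydroperoxide measured by Fe-xylenol orange, 573/405 nm absorbance ratio.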
ClpP mod – qHTS Assay for Activators of ClpP | ATP-dependent Clp protease proteolytic subunit (Bacillus subtilis (strain 168)), P80244 | purified B. subtilis ClpP, FRET peptide cleavage, 20 min | Potency, µM (titrated, usually from 57.5 µM), for the others: top-dose activity change, negative = active | actives 1.9% (n = 340,000) | AID 651965, 2013; active = well fitted falling curve with a large enough effect; inconclusive = small, poorly fitted or top-dose-only effect; inactive = no such curve, though single readings can be large or run the other way; note: the source files actives as falling curves though it sought activators and does not explain the sign; nearly all actives have a fitted effect of over 65% in size
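FRET quenching reversal measured ClpP activation: 10 microg/mL B. subtilis ClpP at pH 8 with the FRET-FV decapeptide, read at 430 nm after 320 nm excitation. The 20-min minus 0-min signal was scaled between DMSO/no-enzyme wells and ADEP (5.8 microM final).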
Rango-impB inh – Rango-importin beta binding inhibition; Q14974; Rango CFP/YFP FRET sensor + importin beta, 45 min; actives 0.031% (n = 340,000); Potency, µM (doses to about 92.2 µM), for the others: at the top dose inhibition of complex formation;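 note: 0% = DMSO wells and 100% = buffer wells lacking importin beta; nearly all actives have a fitted effect of over 15% in size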
Target sequence (Q14974 whole entry, looked up): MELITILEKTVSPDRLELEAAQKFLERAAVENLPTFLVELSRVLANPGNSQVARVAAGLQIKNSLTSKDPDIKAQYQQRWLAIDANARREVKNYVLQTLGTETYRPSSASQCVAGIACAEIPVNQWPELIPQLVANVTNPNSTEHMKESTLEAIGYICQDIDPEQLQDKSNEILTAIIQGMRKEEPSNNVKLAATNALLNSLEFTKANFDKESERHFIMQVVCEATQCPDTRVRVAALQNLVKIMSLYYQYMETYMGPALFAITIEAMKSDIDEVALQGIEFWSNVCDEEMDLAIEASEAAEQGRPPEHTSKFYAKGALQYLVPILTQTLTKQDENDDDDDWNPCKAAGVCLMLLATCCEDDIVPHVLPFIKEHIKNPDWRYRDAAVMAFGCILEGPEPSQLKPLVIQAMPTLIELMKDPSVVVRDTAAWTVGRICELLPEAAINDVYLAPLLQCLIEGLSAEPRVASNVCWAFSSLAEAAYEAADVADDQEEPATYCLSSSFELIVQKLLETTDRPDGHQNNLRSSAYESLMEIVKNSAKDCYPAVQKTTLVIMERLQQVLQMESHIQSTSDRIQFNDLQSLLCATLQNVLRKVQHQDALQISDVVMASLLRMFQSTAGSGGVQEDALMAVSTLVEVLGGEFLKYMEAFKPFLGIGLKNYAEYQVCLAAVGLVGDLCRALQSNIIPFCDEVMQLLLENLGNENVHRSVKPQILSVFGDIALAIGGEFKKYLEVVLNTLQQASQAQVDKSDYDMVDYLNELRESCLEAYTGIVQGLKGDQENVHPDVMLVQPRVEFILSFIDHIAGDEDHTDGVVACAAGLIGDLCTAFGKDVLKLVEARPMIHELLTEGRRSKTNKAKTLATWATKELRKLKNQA
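FRET biosensor Rango (snurportin 1 IBB between N-terminal EYFP and C-terminal Cerulean), 50 nM in PBS/1 mM DTT/0.02% Tween-20/0.1% BSA, preincubated 5 min RT with compound; 0.125 microM importin beta added, 45 min RT, CFP/YFP FRET ratio read.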
* hit, by the source's call; ? = inconclusive; . = not tested or not shown; ! = repeats disagree. Unless noted, calls come from the whole dose curve. Potency is the fitted concentration of half-maximal effect.

SMILES	TDP1 inh	TSG101-PTAP inh	Rango dissoc inh	ALOX12 inh	ClpP mod	Rango-impB inh
C=CCSc1nnc(-c2sc(-c3ccccc3)nc2C)n1C	2%	-6%	-1%	5%	35µM*	1%
O=C(NCCc1cccs1)c1ccc(CN2C(=O)CCn3nccc32)cc1	.	.	.	-2%	.	.
COCCN1CCCCCC(O)c2cc(C(=O)N3CCN(c4ccc(F)cc4)CC3)ccc21 (stereo unspecified)	.	.	.	6%	.	.
COCCN1C(=O)[C@H]2CN(Cc3cccn3C)C[C@H]2C1=O	.	.	.	9%	.	.
NNC(=O)c1sc2nc(N3CCOCC3)c3c(c2c1N)CCCC3	7%	1%	?	155%	4%	?
O=C(NNC(=O)C1CCCCC1)c1cccc2cccnc12	.	.	.	12%	.	.
CC(C)(C)c1ccc(O)c(O)c1	1%	2%	15%	35µM*	2%	5%
Cc1noc(-c2ccn3c(CNC(=O)c4cccc(N(C)C)c4)nnc3c2)n1	.	.	.	42%	.	.
COc1ccc(CC(=O)N(Cc2cc3cc(OC)ccc3[nH]c2=O)C(C)C)cc1	8%	-4%	-4%	0%	32µM*	4%
O=C(c1ccco1)N(CCC(c1ccccc1)c1ccco1)Cc1ccco1 (stereo unspecified)	.	-14%	-3%	18µM*	-2%	?
O=c1[nH]c2cc3c(cc2cc1CN(Cc1nnnn1C1CCCC1)C1CCCC1)OCCO3	4%	3%	?	-3%	32µM*	?
O=C(CNc1ccccc1OC(F)(F)F)N1CCNC1=O	.	.	.	-27%	.	.
COc1ccccc1/C=C/C(=O)NC(=S)N1CCN(C)CC1	0%	-3%	-6%	-1%	-1%	-1%
COc1ccc(C2C(C#N)=C(SCC(=O)Nc3ccc(C)cc3)NC3=C2C(=O)CC(C)(C)C3)cc1 (stereo unspecified)	4%	0%	1%	31%	22µM*	1%
O=C1CC(c2ccccc2)N(C(=O)CNC(=O)C2CCC2)CCCCCCN1 (stereo unspecified)	.	.	.	50%	.	.
Oc1ccc(-c2nc(-c3ccc(Cl)cc3)cs2)cc1	.	.	.	14µM*	.	.
COc1ccc(NC(=O)COC(=O)c2cc3c(s2)CCC3)cc1	14µM*	-3%	7%	.	-9%	-2%
COc1ccccc1CC(=O)Nc1ccc(O)cc1C(=O)O	1%	-2%	1%	?	18µM*	1%
COc1ccc(C(=O)/C(=C/c2ccccn2)c2nc3ccccc3o2)cc1	.	.	.	1%	.	.
Cc1c(C(=O)Nc2ccccc2)nnn1-c1ccc2noc(-c3ccccc3)c2c1	.	.	.	-15%	.	.
COc1ccc(-c2ncccc2O)cc1	-2%	-6%	-12%	0%	25µM*	3%
CC1CCC(NC(=O)c2cc(-c3ccccc3)nc3ccccc23)CC1 (stereo unspecified)	.	.	.	0.79µM*	.	.
Cc1[nH]c2c(ccc3ccccc32)c1C1C(CCN)C1(C)C (stereo unspecified)	8%	1%	1%	?	-10%	-4%
C=C(C)COc1ccc(-c2nc(N)ncc2Oc2ccc(OC)cc2)c(O)c1	5%	-6%	13%	?	25µM*	0%
Cc1nc(C(=O)Nc2cc(Cl)ccc2Cl)nn1-c1cc(OC(C)C)c(Cl)cc1Cl	-4%	4%	-7%	-13%	-5%	-2%
O=C(O)/C=C/C(=O)NCc1csc2ccccc12	5%	-3%	0%	25µM*	-2%	0%
N#Cc1c2c(c(NCc3cccnc3)n3c1nc1ccccc13)CCC2	2%	-7%	?	-3%	32µM*	?
O=C(c1ccco1)N1CCN(CCCCOc2ccc(F)cc2)CC1	4%	-5%	-16%	32µM*	-8%	7%
